Test results published in PubChem BioAssay (NCATS).
Values joined by “and” are separate entries in the source; they are usually repeats but may differ in a detail not shown here. Equal entries are not always repeated. Inconclusive results are not listed. Active and inactive are the calls of the source. The call rests on the fitted dose curve; in most records, active means well fitted cell-killing curve with a large enough effect; inconclusive means small, poorly fitted or top-dose-only effect; inactive means flat fitted curve, though single readings scatter.

test: Cell Viability - N2a (AID 540); conditions: N2a mouse neuroblastoma cell viability; activity change, negative = cytotoxicity: at 92.2 µM (top of the series); further: nearly all actives have a fitted effect of over 45% in size;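 on activity change, negative = cytotoxicity: plate controls were DMSO alone for no effect and tamoxifen control for full effect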
Excerpt: NIH Chemical Genomics Center [NCGC]
NIH Molecular Libraries Screening Centers Network [MLSCN]
National Institutes of Environmental Health Sciences [NIEHS]
National Toxicology Program [NTP]
We have developed a 1536-well cell-based assay for quantitative high throughput screening (qHTS) against a number of cell lines to determine in vitro cytotoxicity of small molecules. This particular assay uses the N2a cell line which is derived from mouse neuroblastoma.
NCGC Assay Protocol Summary:
The CellTiter-Glo luminescent cell viability assay (Promega) is a homogeneous method to measure the number of viable cells in culture. The end point readout of this assay is based on quantitation of intracellular ATP, an indicator of metabolic activity, using the luciferase reaction. Luciferase catalyzes the oxidation of beetle Luciferin to oxyluciferin and light in the presence of ATP. The luminescent signal is proportional to amount of ATP present.
Using the CellTiter-Glo luminescent cell viability assay, the amount of cellular ATP was measured in the N2a cell line with complete culture medium following compound treatment for 40 hours. The assay was performed in opaque white Kalypsys 1536-well plates. In the screen, tamoxifen and doxorubicin were used as positive controls. Library compounds were measured for their ability to cause acute toxicity in the cell line, as reflected by a decrease in intracellular ATP levels, in a concentration-dependent manner. […] AC50 values were determined from concentration-response data modeled with the standard Hill equation.
qHTS protocol for CellTiter Glo N2a cellular assay
[Step] [Parameter] [Value] [Description]
1. Reagent; 5 uL; 1500 N2a cells/well
2. Time; 5 hr; 37 °C incubation
4. Controls; 23 nL; Tamoxifen 0.34 uM to 100 uM & Doxorubicin 0.02 nM to 100 uM
5. Time; 40 hr; 37 °C incubation
6. Reagent; 5 uL; CellTiter Glo reagent
7. Time; 20 min; Room Temperature
8. Detection; Luminescence; Viewlux plate reader
Keywords: cell viability, cytotoxicity, N2a cell line, luminescence, NTPHTS, NTPHTS_NCGC, NIEHS, EPA, DSSTox, MLSMR, MLSCN, NIH Roadmap, qHTS, NCGC
Potency means the concentration at half of the fitted maximal effect.

Compound | activity change, negative = cytotoxicity | Potency
C=CC(=O)NCNC(=O)C=C | 2.37% (inactive) | –
CCOCCOC(C)=O | -15.1% (inactive) | –
O=[N+]([O-])c1cc([N+](=O)[O-])c2ccccc2c1 | -22.1% (inactive) | –
CCCCCCCCc1ccc(O)cc1 | -16.1% (inactive) | –
CCOP(=O)(NC(C)C)Oc1ccc(SC)c(C)c1 (centres undefined) | -29.1% (inactive) | –
Nc1ccc(Cl)cc1 | -1.41% (inactive) | –
c1cc2ccc3cccc4ccc(c1)c2c34 | 2.91% (inactive) | –
CN(C)[C@@H]1C(=O)C(C(N)=O)=C(O)[C@@]2(O)C(=O)C3=C(O)c4c(O)cccc4[C@@](C)(O)[C@H]3[C@H](O)[C@@H]12 | 0.531% (inactive) | –
Nc1ccc(Sc2ccc(N)cc2)cc1 | -14% (inactive) | –
CC(=O)[O][Hg][c]1ccccc1 | – | 10 µM (active)
COC(C)(C)CCCC(C)C/C=C/C(C)=C/C(=O)OC(C)C (centres undefined) | -12% (inactive) | –
Cc1cc(O)ccc1Cl | -7.18% (inactive) | –
CC(C)(O)C(=O)Nc1ccc([N+](=O)[O-])c(C(F)(F)F)c1 | -95.6% (active) | –
O=C(O)C(Cl)Cl | 2.37% (inactive) | –
O=[N+]([O-])c1c2ccccc2cc2ccccc12 | -0.277% (inactive) | –
CN(C)NC(=O)CCC(=O)O | -4.24% (inactive) | –
O=C(O)COc1ccccc1 | -9.54% (inactive) | –
O=S(=O)(c1ccc(Cl)cc1)c1ccc(Cl)cc1 | -29.1% (inactive) | –
OCCCBr | 9.77% (inactive) | –
CCCCOC(=O)c1ccccc1C(=O)OCc1ccccc1 | -9.01% (inactive) | –
CCCCC(CC)COC(=O)c1ccccc1C(=O)OCC(CC)CCCC (centres undefined) | -29.3% (inactive) | –
O=[N+]([O-])c1c(Cl)c(Cl)cc(Cl)c1Cl | 3.06% (inactive) | –
C1CCC(NC2CCCCC2)CC1 | 3.55% (inactive) and 8.48% (inactive) | –
Nc1ccc([N+](=O)[O-])cc1 | 0.412% (inactive) | –
